# Experimental data as given in the supplement of paper PMC8728848.
# About 410 targets per protein were measured; listed, in parts, are those with the strongest signals and a random draw of the rest.
# B1: MGL6A (Homo sapiens) (protein)
# chain: MTRTYENFQYLENKVKVQGFKNGPLPLQSLLQRLCSGPCHLLLSLGLGLLLLVIICVVGFQNSKFQRDLVTLRTDFSNFTSNTVAEIQALTSQGSSLEETIASLKAEVEGFKQERQAVHSEMLLRVQQLVQDLKKLTCQVATLNNNGEEASTEGTCCPVNWVEHQDSCYWFSHSGMSWAEAEKYCQLKNAHLVVINSREEQNFVQKYLGSAYTWMGLSDPEGAWKWVDGTDYATGFQNWKPGQPDDWQGHGLGGGEDCAHFHPDGRWNDDVCQRPYHWVCEAGLGQTSQESH
# Experiments:
# Test in all cases: glycan array binding signal (z-score within array); higher = stronger binding
# Conditions in all cases: glycan notation: IUPAC condensed, linker removed
# Fuc(a1-2)Gal(b1-3)GalNAc = molecular target: Fuc(a1-2)Gal(b1-3)GalNAc
# Summary of the method: (§1)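 Arrays were curated from the Consortium for Functional Glycomics database, 3228 in total, and kept only where the protein sequence was available. Binding is expressed as a within-array Z-score. This score was averaged across arrays of the same protein sequence at different concentrations or buffers and across linkers, and negative values can be read as non-binding.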
# [1] = molecular target: Fuc(a1-2)Gal(b1-4)GlcNAc(b1-6)GalNAc
# Summary of the method: as §1
# [2] = molecular target: Fuc(a1-2)Gal(b1-4)[Fuc(a1-3)]GlcNAc(b1-3)GalNAc
# Summary of the method: as §1
# Fuc(a1-2)[Gal(a1-3)]Gal = molecular target: Fuc(a1-2)[Gal(a1-3)]Gal
# Summary of the method: as §1
# [3] = molecular target: Fuc(a1-2)[Gal(a1-3)]Gal(b1-3)GalNAc
# Summary of the method: as §1
# [4] = molecular target: Fuc(a1-2)[Gal(a1-3)]Gal(b1-4)GlcNAc(b1-6)GalNAc
# Summary of the method: as §1
# [5] = molecular target: Fuc(a1-2)[GalNAc(a1-3)]Gal(b1-3)GalNAc(a1-3)[Fuc(a1-2)]Gal(b1-4)GlcNAc
# Summary of the method: as §1
# [6] = molecular target: Fuc(a1-2)[GalNAc(a1-3)]Gal(b1-4)Glc
# Summary of the method: as §1
# [7] = molecular target: Fuc(a1-2)[GalNAc(a1-3)]Gal(b1-4)GlcNAc(b1-2)Man
# Summary of the method: as §1
# [8] = molecular target: Fuc(a1-2)[GalNAc(a1-3)]Gal(b1-4)[Fuc(a1-3)]GlcNAc
# Summary of the method: as §1
# [9] = molecular target: Fuc(a1-2)[GalNAc(a1-4)]Gal(b1-4)GlcNAc
# Summary of the method: as §1
# [10] = molecular target: Fuc(a1-2)[GalNAc(b1-3)]Gal
# Summary of the method: as §1
# [11] = molecular target: Fuc(a1-3)[Gal(b1-4)]GlcNAc(b1-2)Man(a1-6)[Gal(b1-4)GlcNAc(b1-2)Man(a1-3)]Man(b1-4)GlcNAc(b1-4)GlcNAc
# Summary of the method: as §1
# [12] = molecular target: Gal(a1-3)Gal(b1-3)GlcNAc(b1-6)GalNAc
# Summary of the method: as §1
# [13] = molecular target: Gal(a1-3)Gal(b1-3)[Fuc(a1-4)]GlcNAc(b1-2)Man(a1-3)[Gal(a1-3)Gal(b1-3)[Fuc(a1-4)]GlcNAc(b1-2)Man(a1-6)]Man(b1-4)GlcNAc(b1-4)GlcNAc
# Summary of the method: as §1
# [14] = molecular target: Gal(a1-3)Gal(b1-4)GlcNAc(b1-2)Man(a1-3)[Gal(a1-3)Gal(b1-4)GlcNAc(b1-2)Man(a1-6)]Man(b1-4)GlcNAc(b1-4)GlcNAc
# Summary of the method: as §1
# [15] = molecular target: Gal(a1-3)Gal(b1-4)GlcNAc(b1-6)GalNAc
# Summary of the method: as §1
# [16] = molecular target: Gal(a1-4)Gal(b1-4)GlcNAc(b1-2)Man(a1-3)[Gal(a1-4)Gal(b1-4)GlcNAc(b1-2)Man(a1-6)]Man(b1-4)GlcNAc(b1-4)GlcNAc
# Summary of the method: as §1
# [17] = molecular target: Gal(b1-3)GlcNAc(b1-6)GalNAc
# Summary of the method: as §1
# Gal(b1-4)GlcNAc = molecular target: Gal(b1-4)GlcNAc
# Summary of the method: as §1
# [18] = molecular target: Gal(b1-4)GlcNAc(b1-3)Gal(b1-4)Glc
# Summary of the method: as §1
# [19] = molecular target: Gal(b1-4)GlcNAc(b1-3)Gal(b1-4)GlcNAc(b1-3)GalNAc
# Summary of the method: as §1
# [20] = molecular target: Gal(b1-4)GlcNAc(b1-6)Gal(b1-4)GlcNAc(b1-6)GalNAc
# Summary of the method: as §1
# [21] = molecular target: Gal(b1-4)GlcNAc(b1-6)GalNAc
# Summary of the method: as §1
# GalNAc(b1-3)Gal = molecular target: GalNAc(b1-3)Gal
# Summary of the method: as §1
# [22] = molecular target: GalNAc(b1-3)Gal(a1-6)Gal(b1-4)Glc
# Summary of the method: as §1
# [23] = molecular target: GalNAc(b1-4)GlcNAc(b1-3)GalNAc(b1-4)GlcNAc
# Summary of the method: as §1
# [24] = molecular target: GlcNAc(a1-4)Gal(b1-3)GlcNAc
# Summary of the method: as §1
# [25] = molecular target: GlcNAc(b1-3)Gal(b1-4)GlcNAc(b1-3)Gal(b1-4)GlcNAc
# Summary of the method: as §1
# [26] = molecular target: GlcNAc(b1-3)Gal(b1-4)GlcNAc(b1-3)GalNAc
# Summary of the method: as §1
# [27] = molecular target: Man(a1-3)[Man(a1-6)]Man(b1-4)GlcNAc(b1-4)GlcNAc
# Summary of the method: as §1
# Man(b1-4)GlcNAc = molecular target: Man(b1-4)GlcNAc
# Summary of the method: as §1
# [28] = molecular target: Neu5Ac(a2-3)Gal(b1-3)GlcNAc(b1-3)GalNAc
# Summary of the method: as §1
# [29] = molecular target: Neu5Ac(a2-3)Gal(b1-3)[GlcNAc(b1-6)]GalNAc
# Summary of the method: as §1
# Neu5Ac(a2-3)Gal(b1-4)Glc = molecular target: Neu5Ac(a2-3)Gal(b1-4)Glc
# Summary of the method: as §1
# [30] = molecular target: Neu5Ac(a2-3)Gal(b1-4)GlcNAc(b1-3)Gal(b1-3)GlcNAc
# Summary of the method: as §1
# [31] = molecular target: Neu5Ac(a2-3)Gal(b1-4)GlcNAc(b1-6)GalNAc
# Summary of the method: as §1
# [32] = molecular target: Neu5Ac(a2-3)Gal(b1-4)[Fuc(a1-3)]GlcNAc(b1-6)[Neu5Ac(a2-3)Gal(b1-3)]GalNAc
# Summary of the method: as §1
# [33] = molecular target: Neu5Ac(a2-6)Gal(b1-3)GlcNAc(b1-3)[Gal(b1-4)GlcNAc(b1-6)]Gal(b1-4)Glc
# Summary of the method: as §1
# [34] = molecular target: Neu5Ac(a2-6)Gal(b1-4)GlcNAc(b1-2)Man
# Summary of the method: as §1
# [35] = molecular target: Neu5Ac(a2-8)Neu5Ac(a2-3)[GalNAc(b1-4)]Gal(b1-4)Glc
# Summary of the method: as §1
# [36] = molecular target: Neu5Ac(b2-6)Gal(b1-4)GlcNAc
# Summary of the method: as §1
# [37] = molecular target: Neu5Gc(a2-3)Gal(b1-3)GlcNAc
# Summary of the method: as §1
# [38] = molecular target: Neu5Gc(a2-3)Gal(b1-4)GlcNAc
# Summary of the method: as §1
# [39] = molecular target: Neu5Gc(a2-8)Neu5Ac(a2-3)Gal(b1-4)GlcNAc
# Summary of the method: as §1
binder,measurement,setting,value
B1,glycan array binding signal (z-score),Fuc(a1-2)Gal(b1-3)GalNAc,-0.261
same,glycan array binding signal (z-score),[1],4.02
same,glycan array binding signal (z-score),[2],-0.238
same,glycan array binding signal (z-score),Fuc(a1-2)[Gal(a1-3)]Gal,-0.261
same,glycan array binding signal (z-score),[3],-0.249
same,glycan array binding signal (z-score),[4],-0.27
same,glycan array binding signal (z-score),[5],0.966
same,glycan array binding signal (z-score),[6],0.534
same,glycan array binding signal (z-score),[7],-0.017
same,glycan array binding signal (z-score),[8],-0.22
same,glycan array binding signal (z-score),[9],4.68
same,glycan array binding signal (z-score),[10],4.73
same,glycan array binding signal (z-score),[11],1.06
same,glycan array binding signal (z-score),[12],4.29
same,glycan array binding signal (z-score),[13],-0.221
same,glycan array binding signal (z-score),[14],-0.225
same,glycan array binding signal (z-score),[15],4.16
same,glycan array binding signal (z-score),[16],-0.244
same,glycan array binding signal (z-score),[17],3.91
same,glycan array binding signal (z-score),Gal(b1-4)GlcNAc,-0.075
same,glycan array binding signal (z-score),[18],-0.284
same,glycan array binding signal (z-score),[19],-0.303
same,glycan array binding signal (z-score),[20],-0.256
same,glycan array binding signal (z-score),[21],4.67
same,glycan array binding signal (z-score),GalNAc(b1-3)Gal,4.13
same,glycan array binding signal (z-score),[22],4.47
same,glycan array binding signal (z-score),[23],3.79
same,glycan array binding signal (z-score),[24],-0.306
same,glycan array binding signal (z-score),[25],0.5
same,glycan array binding signal (z-score),[26],-0.327
same,glycan array binding signal (z-score),[27],-0.224
same,glycan array binding signal (z-score),Man(b1-4)GlcNAc,-0.258
same,glycan array binding signal (z-score),[28],-0.273
same,glycan array binding signal (z-score),[29],-1.57
same,glycan array binding signal (z-score),Neu5Ac(a2-3)Gal(b1-4)Glc,-0.45
same,glycan array binding signal (z-score),[30],-0.277
same,glycan array binding signal (z-score),[31],3.89
same,glycan array binding signal (z-score),[32],-0.153
same,glycan array binding signal (z-score),[33],-0.259
same,glycan array binding signal (z-score),[34],-0.302
same,glycan array binding signal (z-score),[35],2.18
same,glycan array binding signal (z-score),[36],-0.277
same,glycan array binding signal (z-score),[37],-0.256
same,glycan array binding signal (z-score),[38],-0.228
same,glycan array binding signal (z-score),[39],-0.273
